Data taken from PubChem BioAssay AID1946 (Johns Hopkins Ion Channel Center, 2009).
About 180 (7.5%) of roughly 2,400 compounds were called active. For the sample, actives were picked, then their nearest neighbours and some compounds at random. Unmarked numbers belong to inactive results.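 Rule for the calls: active = readout below zero, meaning a drop past 3 SD under the dofetilide-free negative control mean; inactive = the rest.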

target: Potassium voltage-gated channel subfamily KQT member 2 (Rattus norvegicus) (UniProt O88943); assay: KCNQ2 blockade in CHO cells – cell-based, FluxOR thallium flux, counter-screen for hERG block protector project, confirmation (AID 1946); details: FluxOR thallium flux fluorescence, at 10 µM, hits give low values, zero marks the 3-SD hit cutoff
Sequence (O88943 whole entry, looked up): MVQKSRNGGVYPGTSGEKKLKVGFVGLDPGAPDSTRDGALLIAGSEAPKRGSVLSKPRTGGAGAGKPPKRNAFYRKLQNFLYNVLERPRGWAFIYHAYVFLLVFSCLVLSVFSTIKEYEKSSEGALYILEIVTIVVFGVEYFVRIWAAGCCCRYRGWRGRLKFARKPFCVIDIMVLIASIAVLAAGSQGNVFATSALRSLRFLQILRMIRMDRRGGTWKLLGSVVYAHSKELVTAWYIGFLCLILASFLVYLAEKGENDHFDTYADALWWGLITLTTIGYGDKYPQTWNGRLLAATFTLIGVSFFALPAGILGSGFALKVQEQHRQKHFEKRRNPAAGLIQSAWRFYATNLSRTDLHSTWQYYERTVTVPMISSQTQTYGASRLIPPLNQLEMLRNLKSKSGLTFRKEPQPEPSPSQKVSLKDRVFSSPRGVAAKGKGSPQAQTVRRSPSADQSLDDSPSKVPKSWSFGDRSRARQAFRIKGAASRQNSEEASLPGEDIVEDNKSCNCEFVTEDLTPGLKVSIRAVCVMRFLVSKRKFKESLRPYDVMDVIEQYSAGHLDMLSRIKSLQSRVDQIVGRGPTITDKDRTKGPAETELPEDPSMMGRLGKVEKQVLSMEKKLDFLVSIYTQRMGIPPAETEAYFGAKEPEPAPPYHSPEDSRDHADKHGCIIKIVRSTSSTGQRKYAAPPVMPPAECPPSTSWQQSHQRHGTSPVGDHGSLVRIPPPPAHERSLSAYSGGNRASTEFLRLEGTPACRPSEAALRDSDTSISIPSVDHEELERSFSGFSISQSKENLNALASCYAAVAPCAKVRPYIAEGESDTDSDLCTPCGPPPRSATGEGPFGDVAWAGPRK

Point of comparison: `CCc1cc2cc(C)cc(C)c2[nH]c1=S`, activity change vs negative control 29.9%. Against it:
- O=C(NC(=S)N1CCc2ccccc21)c1ccccc1Cl — higher, 93%
- CCCn1c(SCN2C(=O)c3ccccc3C2=O)nc2cc(Cl)ccc2c1=O — higher, 50.5%
- COC(=O)c1c(NC(=S)Nc2ccc(F)cc2[N+](=O)[O-])sc2c1CCCCC2 — lower, 25.2%
- CCc1ccc(NC(=O)C(=O)NNC(=O)c2ccc(OC)cc2)cc1 — higher, 122%
- CCCOc1ccc(C2NC(=S)NC(c3ccccc3)=C2C(=O)Nc2ccc(C)cc2)cc1OC (configuration not stated) — lower, 15.3%
- COc1ccccc1CC(=O)Nc1ccc(OC)c(OC)c1 — lower, 9.2%
- COc1ccc(-c2oc3ccccc3c(=O)c2OC(C)=O)cc1 — higher, 38.6%
- O=C(COc1ccc2ccccc2c1Br)Nc1cccnc1 — lower, 0.9%
- CCc1nnc(NC(=O)COc2ccc([N+](=O)[O-])cc2)s1 — lower, 15.3%
- N#Cc1ccc(-c2ccc(OCC(=O)Nc3cccnc3)cc2)cc1 — lower, 13.9%
- O=C(COc1ccccc1)Nc1ccc(F)cc1 — lower, 0.6%
- O=c1c2c3c(sc2[nH]c(=S)n1Cc1ccco1)CCC3 — higher, 56.4%
- Cc1[nH]n(-c2cccc3ccccc23)c(=O)c1/C=N/c1sc2c(c1C#N)CCC2 — lower, 23.1%
- COc1cccc(C(=O)NNC(=O)C(=O)Nc2ccc(OC)cc2OC)c1 — higher, 52.6%
- S=c1[nH]c(-c2ccc(Cl)cc2)cs1 — higher, 140%
- COC(=O)c1ccc(CSc2ncnc3sc(C)c(C)c23)o1 — lower, 23%
- COc1cccc(C(=O)NNC(=O)C(=O)Nc2ccc(C)cc2)c1 — higher, 99.7%
- Cc1ccc(/C=C/C(=O)c2ccccc(=O)c2O)c(C)c1 — higher, 63.1%
- C=CCN(CC=C)C(=S)NC(=O)c1ccc([N+](=O)[O-])cc1 — higher, 72.2%
- CCCCNC(=S)NC(=O)c1ccc([N+](=O)[O-])cc1 — higher, 46.5%
- O=C(NC(=S)Nc1ccccc1)c1cccs1 — lower, 17.9%
- O=C(O)c1ccc(S(=O)(=O)/N=C2\C=C(Nc3ccccc3F)C(=O)c3ccccc32)cc1 — higher, 31.7%
- Cc1cc(C)c(C(=O)c2ccc(C(=O)N3CCCCC3)cc2)c(C)c1 — higher, 32.9%
- O=C(Nc1nc2c(Br)cc(Br)cc2c(=O)s1)C1CCC1 — higher, 40.8%
- O=C(COc1ccc(Cl)cc1Cl)Nc1cccnc1 — lower, 11%
- O=C(Nc1cccnc1)c1ccc(COc2ccccc2Br)o1 — lower, 7.9%
- O=C(NC(=S)Nc1ccccc1F)c1ccc(Br)o1 — higher, 81.1%
- Cc1c(Cl)cccc1NC(=S)N=Nc1c(O)n(CN2CCOCC2)c2ccccc12 — lower, 28.6%
- O=C(CN1C(=O)S/C(=C\c2cccs2)C1=O)Nc1ccc(C(=O)O)c(O)c1 — higher, 44.5%
- O=C(CN1C(=O)S/C(=C\c2cccs2)C1=O)Nc1ccc(O)c(C(=O)O)c1 — lower, 7.9%
- O=C(NC(=S)Nc1nc2ccc(F)cc2s1)c1ccco1 — higher, 82.7%
- CCC1(c2ccc(Cl)cc2)NC(=S)N(c2ccc(C)c(C)c2)N1 (configuration not stated) — higher, 124%
- CCCN(Cc1ccccc1)C(=S)NC(=O)c1ccccc1[N+](=O)[O-] — higher, 120%
- O=C(NC(=S)N1CCCC(C(F)(F)F)C1)c1ccc(F)cc1 (configuration not stated) — higher, 46.1%
- CCOc1ccc2nc(N3C(=O)/C(=C/c4ccc(Cl)cc4)NC3=S)sc2c1 — lower, 6.5%
- CN(C)c1oc(-c2ccccc2[N+](=O)[O-])nc1C#N — lower, 16.4%
- CCOC(=O)C(=CNc1cc(C)nn1C(C)(C)C)C(=O)OCC — lower, 13%
- CC1CCCCC1NC(=S)NC(=O)c1cccs1 (configuration not stated) — higher, 49.2%
- CCC1(c2ccc(Cl)cc2)NC(=S)N(c2ccccc2)N1 (configuration not stated) — higher, 108%
- COCCNC(=O)C(c1ccc(C)o1)N(Cc1ccc(OC)cc1)C(=O)Cn1nnc2ccccc21 (configuration not stated) — higher, 33.6%
- Cc1ccc(NC(=O)CSc2nnc(-c3cccnc3)n2-c2ccc(C)cc2)cc1 — lower, 12.3%
- COc1cc(-c2nnc(SCC(=O)O)n2-c2ccccc2)cc(OC)c1OC — lower, 0.6%
- CC1Cc2ccccc2N1C(=S)NC(=O)c1ccc(Cl)cc1Cl (configuration not stated) — higher, 83.8%
- COCCn1c(=S)[nH]c2sc3c(c2c1=O)CCC(C)C3 (configuration not stated) — higher, 81%
- CC(C)N(Cc1ccccc1)C(=S)NC(=O)C1(C)CC1(Cl)Cl (configuration not stated) — higher, 53.8%
- COc1cccc(C=Nc2cc(C)cc(C)c2)c1O — higher, 39.5%
- O=c1cc(-c2ccccc2)nc2c(-c3ccccc3)c(C(F)(F)F)[nH]n12 — higher, 81.1%
- COc1cc(NC(=O)c2ccccc2)c(OC)cc1NC(=O)Cc1ccc(Br)cc1 — lower, 26.8%
- O=C(O)COc1ccc(NC(=O)c2ccc3c(c2)C(=O)N(C2CCCCC2)C3=O)cc1 — lower, 21.1%
- Cn1cc(/C=N/n2cnc3scc(-c4ccc(Cl)cc4)c3c2=O)c2ccccc21 — lower, 9%
- S=c1[nH]cnc2scc(-c3ccccc3)c12 — higher, 74.3%
- Cc1c(N2C(=O)/C(=C\c3ccccc3O)SC2=S)c(=O)n(-c2ccccc2)n1C — higher, 90%
- S=c1[nH]cnc2scc(-c3ccc(Cl)cc3)c12 — higher, 49.5%
- CCOC(=O)c1sc(NC(=S)NC(=O)c2ccccc2)nc1C — lower, 20.3%
- CC1CCN(S(=O)(=O)c2ccc3nc(N4CCN(c5ccccc5)CC4)ccc3c2)CC1 — lower, 4.3%
- CC(=O)c1c(N)[nH]c(-c2ccccc2)nc1=S — lower, 22.9%
- Cc1ccc(CN2CCN(CC(=O)NC(C)c3ccc4c(c3)OCCO4)C2=O)cc1 (configuration not stated) — higher, 38.3%
- CN1C(=O)/C(=N/OC(=O)c2ccccc2)c2ccccc21 — lower, 8%
- Cc1ccc(NC(=O)c2ccc(CNS(=O)(=O)c3cccc(C(F)(F)F)c3)cc2)cc1 — lower, 8.1%
- CC(=O)c1ccc(S(=O)(=O)NCc2ccc(C(=O)N(C)CC(=O)Nc3cccc(F)c3)cc2)cc1 — lower, 5.5%
- O=c1c2ccc(Cl)cc2nc(-c2cccc(C(F)(F)F)c2)n1O — higher, 141%
- ON/C=N/C(=S)Nc1ncc(C(F)(F)F)cc1Cl — higher, 49.3%
- CC1(C)CC2CC(C)(CN2C(=S)NC(=O)c2ccccc2Cl)C1 (configuration not stated) — higher, 37.9%
- Cc1ccc(/C(O)=C/C(=O)C(=O)NC23CC4CC(CC(C4)C2)C3)cc1 — higher, 32.5%
- Cc1ccc(N=Cc2cc(Cl)cc(Cl)c2O)nc1 — higher, 53.9%
- CN(C)CCNc1ncnc2c1sc1nc(N3CCCC3)c3c(c12)CC(C)(C)OC3 — lower, 8.8%
- Cc1cc(C)n(-c2nc3sc4c(c3c(=O)[nH]2)CCCC4)n1 — lower, 28%
- CC(NC(=O)NC1CCCCC1)c1ccc2c(c1)OCO2 (configuration not stated) — higher, 72.4%
- COc1ccccc1C(=O)NNC(=O)C(=O)NC(C)(C)C — higher, 31.3%
- Cc1ccc(NS(=O)(=O)c2ccc(NC(=O)c3ccccc3C(=O)O)cc2)cc1C — lower, 10.8%
- COc1ccc(NS(=O)(=O)c2ccc3ccccc3c2)c2ncccc12 — lower, 2%
- COc1ccc(C(=O)NC(=S)N(Cc2ccccc2)Cc2ccccc2)cc1 — higher, 51.4%
- CCOC(=O)N1CCN(c2c(-c3ccc(C)c(C)c3)c(=O)c2=O)CC1 — lower, 20.5%
- Cc1ccc(C(=O)NC(=S)N(C)C2CCCCC2)cc1Br — lower, 17.4%
- COc1ccc(CCNC(=O)c2ccc3c(c2)OCO3)cc1 — lower, 5%
- Cc1ccc(C(C)NC(=O)c2ccc3c(c2)OCO3)cc1C (configuration not stated) — higher, 58.4%
- O=c1c(-c2ccccc2)nc(-c2ccccc2)cn1O — higher, 88.1%
- COc1cccc(C(=O)NNC(=O)C(=O)Nc2cccc(Cl)c2C)c1 — higher, 83.6%

`COc1cc(C2C(C#N)=C(N)Oc3c2ccc2ccccc32)ccc1OCC(=O)Nc1ccc(C)cc1` (configuration not stated) was tested, and the activity change vs negative control was -0.6% (active).
`O=C(COc1ccc([N+](=O)[O-])cc1)Nc1cccnc1` was tested, and the activity change vs negative control was -4.2% (active).
With `O=C(COc1ccc(C(=O)c2ccccc2)cc1)Nc1cccnc1` the activity change vs negative control was -20.5% (active).
`CCCCCC(=O)NNC(=S)NC(=O)c1ccc([N+](=O)[O-])cc1` was tested, and the activity change vs negative control was -10.1% (active).
`O=C(Nc1cccnc1)c1ccc(COc2cc(Cl)ccc2Cl)o1` was tested, and the activity change vs negative control was -5.5% (active).
With `Nc1nc2c(s1)CCc1c-2cnn1-c1ccccc1` the activity change vs negative control was -0.2% (active).
In the case of `O=C(CN1C(=O)S/C(=C\c2cc(Cl)c(O)c(Cl)c2)C1=O)Nc1ccccc1`, the activity change vs negative control is reported as -7.3% (active).
`CN(C)c1oc(-c2ccccc2)nc1C#N` was tested, and the activity change vs negative control was -1.7% (active).
For `Cc1ccc(C(=C2C3C=CC2C2C(=O)NC(=O)C32)c2ccc(C)cc2)cc1` (configuration not stated), the activity change vs negative control was -2.6% (active).
In the case of `N#Cc1cc(-c2ccccc2)nnc1Oc1ccccc1`, the activity change vs negative control is reported as -0.2% (active).
`COc1ccc(-n2c(SCC#N)nnc2-c2cccnc2)cc1` was tested, and the activity change vs negative control was -1.2% (active).
`OC(CNCC(c1ccc(Cl)cc1Cl)c1c[nH]c2ccccc12)c1ccccc1` (configuration not stated) was tested, and the activity change vs negative control was -12% (active).
For `Cc1ccc(C)n1-n1c(C)nc2scc(-c3ccccc3)c2c1=O`, the activity change vs negative control was -3.2% (active).
`CC1CCN(c2ccc3c(c2)S(=O)(=O)c2ccccc2C3=O)CC1` was tested, and the activity change vs negative control was -10.9% (active).
With `CN(CC(=O)Nc1ccc(Cl)cc1)C(=O)c1cccc(S(=O)(=O)NCc2ccccc2)c1` the activity change vs negative control was -2.7% (active).
For `Cc1cc(C)n(-c2nc(NCCCN(C)C)c3c4c(sc3n2)CCCC4)n1`, the activity change vs negative control was -1.4% (active).
`COc1ccccc1-n1cnc2cc(NS(=O)(=O)c3ccc(Br)cc3)ccc21` was tested, and the activity change vs negative control was -2.5% (active).
With `CCCCNC(=S)NNC(=O)c1ccc2c(c1)OCO2` the activity change vs negative control was -2.9% (active).
